The supplement of paper PMC11732987, “Enantioselective OTUD7B fragment discovery through chemoproteomics screening and high-throughput optimisation” (Communications Chemistry, 2025)

What was measured:
Assay in all cases: log2 ratio of Biotin-Ahx-Ub-VS probe labelling (fragment/DMSO); higher = less target engagement (more negative = stronger competition), active = hit call of the paper (q ≤ 0.05, log2 ratio ≤ -1)
Conditions in all cases: compound concentration: 200 uM; treatment time: 3 h
[1] = molecular target: T1, USP19 (UniProt O94966)
T1 sequence (whole entry): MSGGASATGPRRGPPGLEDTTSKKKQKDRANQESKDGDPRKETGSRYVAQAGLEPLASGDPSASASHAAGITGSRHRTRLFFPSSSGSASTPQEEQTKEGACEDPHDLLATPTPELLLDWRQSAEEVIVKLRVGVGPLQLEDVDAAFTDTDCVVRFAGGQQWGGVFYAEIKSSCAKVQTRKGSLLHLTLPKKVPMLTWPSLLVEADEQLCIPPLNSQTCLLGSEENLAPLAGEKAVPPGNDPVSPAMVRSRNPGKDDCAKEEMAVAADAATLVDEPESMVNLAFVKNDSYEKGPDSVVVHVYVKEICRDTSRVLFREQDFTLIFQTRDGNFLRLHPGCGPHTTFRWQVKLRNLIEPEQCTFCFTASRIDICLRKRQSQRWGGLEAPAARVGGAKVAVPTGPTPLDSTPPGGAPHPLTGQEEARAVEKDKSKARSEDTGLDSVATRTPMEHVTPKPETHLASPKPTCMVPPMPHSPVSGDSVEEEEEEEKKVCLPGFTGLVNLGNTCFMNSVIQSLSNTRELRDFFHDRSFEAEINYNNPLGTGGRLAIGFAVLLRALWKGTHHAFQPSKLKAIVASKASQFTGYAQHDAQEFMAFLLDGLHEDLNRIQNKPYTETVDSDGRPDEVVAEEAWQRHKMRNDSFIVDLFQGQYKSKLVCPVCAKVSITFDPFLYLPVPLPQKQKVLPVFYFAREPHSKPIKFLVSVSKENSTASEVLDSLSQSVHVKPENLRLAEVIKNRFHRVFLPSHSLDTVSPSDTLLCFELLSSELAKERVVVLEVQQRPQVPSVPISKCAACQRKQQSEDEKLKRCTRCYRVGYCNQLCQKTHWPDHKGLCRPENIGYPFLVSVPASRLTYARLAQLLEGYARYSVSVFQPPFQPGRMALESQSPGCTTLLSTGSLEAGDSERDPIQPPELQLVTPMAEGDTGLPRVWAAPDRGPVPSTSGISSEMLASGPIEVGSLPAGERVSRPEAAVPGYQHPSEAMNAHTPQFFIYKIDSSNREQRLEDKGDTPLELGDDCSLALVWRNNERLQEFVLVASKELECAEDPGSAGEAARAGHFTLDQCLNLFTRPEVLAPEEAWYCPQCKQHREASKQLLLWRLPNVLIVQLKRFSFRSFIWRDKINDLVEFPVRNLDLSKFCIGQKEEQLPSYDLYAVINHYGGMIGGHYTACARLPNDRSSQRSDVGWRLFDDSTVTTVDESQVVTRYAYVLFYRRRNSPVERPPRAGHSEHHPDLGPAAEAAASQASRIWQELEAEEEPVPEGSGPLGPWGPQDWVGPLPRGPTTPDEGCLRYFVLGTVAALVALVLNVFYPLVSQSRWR
Summary of the method: (§1)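 HEK293T lysate, 495 µg per sample in Tris/CHAPS/IGEPAL buffer with protease inhibitors, was treated in triplicate with fragment at 200 µM or vehicle for 3 h and then with Biotin-Ahx-Ub-VS at 0.5 µM final for 1 h. Labelled DUBs were NeutrAvidin-enriched, digested with LysC and trypsin, and run by diaPASEF LC-MS/MS. Spectronaut label-free quantities were global-median-normalised, and values are average log2 fragment/vehicle ratios by unpaired t-test on proteins with ≥2 unique peptides.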

[2] = molecular target: USP24 (UniProt Q9UPU5)
Summary of the method: as §1

[3] = molecular target: T2, USP25 (UniProt Q9UHP3)
T2 sequence (whole entry): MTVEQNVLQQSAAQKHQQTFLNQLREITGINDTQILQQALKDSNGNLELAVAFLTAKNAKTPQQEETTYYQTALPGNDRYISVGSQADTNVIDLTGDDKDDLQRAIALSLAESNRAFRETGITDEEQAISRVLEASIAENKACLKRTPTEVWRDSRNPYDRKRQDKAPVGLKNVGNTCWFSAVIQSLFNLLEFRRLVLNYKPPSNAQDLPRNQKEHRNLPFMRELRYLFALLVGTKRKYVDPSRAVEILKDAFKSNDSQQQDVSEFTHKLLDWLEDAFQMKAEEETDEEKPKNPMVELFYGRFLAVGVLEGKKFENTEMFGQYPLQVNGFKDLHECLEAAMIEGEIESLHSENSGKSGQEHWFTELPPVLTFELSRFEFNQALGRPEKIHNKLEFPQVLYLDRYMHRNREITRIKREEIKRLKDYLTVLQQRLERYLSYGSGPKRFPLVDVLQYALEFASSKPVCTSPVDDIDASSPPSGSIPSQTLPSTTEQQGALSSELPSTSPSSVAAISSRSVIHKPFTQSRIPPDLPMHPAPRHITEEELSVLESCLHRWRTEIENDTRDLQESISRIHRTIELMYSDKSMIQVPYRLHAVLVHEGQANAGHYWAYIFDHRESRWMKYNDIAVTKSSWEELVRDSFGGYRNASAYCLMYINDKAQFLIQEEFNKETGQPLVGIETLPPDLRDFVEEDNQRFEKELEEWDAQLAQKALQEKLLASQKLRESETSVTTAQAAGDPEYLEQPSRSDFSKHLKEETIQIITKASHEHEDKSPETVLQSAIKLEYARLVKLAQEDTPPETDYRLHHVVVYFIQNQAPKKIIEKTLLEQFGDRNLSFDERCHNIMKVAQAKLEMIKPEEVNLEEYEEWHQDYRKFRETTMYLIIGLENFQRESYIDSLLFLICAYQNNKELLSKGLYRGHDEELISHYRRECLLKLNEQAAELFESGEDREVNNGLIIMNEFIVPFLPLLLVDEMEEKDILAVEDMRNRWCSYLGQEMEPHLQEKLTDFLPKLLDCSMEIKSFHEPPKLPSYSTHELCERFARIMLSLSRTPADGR
Summary of the method: as §1

[4] = molecular target: T3, USP28 (UniProt Q96RU2)
T3 sequence (whole entry): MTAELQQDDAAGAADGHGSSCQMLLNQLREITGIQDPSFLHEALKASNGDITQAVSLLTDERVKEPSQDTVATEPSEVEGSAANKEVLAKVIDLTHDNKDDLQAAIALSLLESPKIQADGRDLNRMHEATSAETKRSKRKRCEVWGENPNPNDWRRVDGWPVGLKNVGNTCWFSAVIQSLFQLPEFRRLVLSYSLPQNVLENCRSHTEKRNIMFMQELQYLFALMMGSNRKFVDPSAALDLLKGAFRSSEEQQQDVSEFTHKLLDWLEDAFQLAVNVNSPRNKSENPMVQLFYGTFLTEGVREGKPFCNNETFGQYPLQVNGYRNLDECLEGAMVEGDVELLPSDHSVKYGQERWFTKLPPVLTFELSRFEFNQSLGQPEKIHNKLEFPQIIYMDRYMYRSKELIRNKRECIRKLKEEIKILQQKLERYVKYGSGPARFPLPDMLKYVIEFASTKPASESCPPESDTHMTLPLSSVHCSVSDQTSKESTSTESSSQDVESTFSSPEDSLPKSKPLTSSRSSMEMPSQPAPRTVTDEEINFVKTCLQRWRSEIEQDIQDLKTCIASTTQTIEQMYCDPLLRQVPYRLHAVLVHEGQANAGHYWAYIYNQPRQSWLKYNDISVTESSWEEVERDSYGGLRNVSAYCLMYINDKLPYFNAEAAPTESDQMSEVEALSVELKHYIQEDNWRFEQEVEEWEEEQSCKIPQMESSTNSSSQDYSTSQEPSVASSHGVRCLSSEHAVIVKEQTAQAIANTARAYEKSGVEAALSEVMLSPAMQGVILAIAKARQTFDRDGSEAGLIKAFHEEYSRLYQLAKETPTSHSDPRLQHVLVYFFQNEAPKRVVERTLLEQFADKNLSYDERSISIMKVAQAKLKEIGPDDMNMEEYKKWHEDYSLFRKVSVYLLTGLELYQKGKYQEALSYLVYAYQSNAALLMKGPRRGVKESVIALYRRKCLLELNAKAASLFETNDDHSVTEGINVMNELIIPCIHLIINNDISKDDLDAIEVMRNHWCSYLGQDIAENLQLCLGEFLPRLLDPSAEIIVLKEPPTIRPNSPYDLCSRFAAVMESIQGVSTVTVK
Summary of the method: as §1

Measured: log2 ratio of Biotin-Ahx-Ub-VS probe labelling

USP24, sequence (Q9UPU5 whole entry): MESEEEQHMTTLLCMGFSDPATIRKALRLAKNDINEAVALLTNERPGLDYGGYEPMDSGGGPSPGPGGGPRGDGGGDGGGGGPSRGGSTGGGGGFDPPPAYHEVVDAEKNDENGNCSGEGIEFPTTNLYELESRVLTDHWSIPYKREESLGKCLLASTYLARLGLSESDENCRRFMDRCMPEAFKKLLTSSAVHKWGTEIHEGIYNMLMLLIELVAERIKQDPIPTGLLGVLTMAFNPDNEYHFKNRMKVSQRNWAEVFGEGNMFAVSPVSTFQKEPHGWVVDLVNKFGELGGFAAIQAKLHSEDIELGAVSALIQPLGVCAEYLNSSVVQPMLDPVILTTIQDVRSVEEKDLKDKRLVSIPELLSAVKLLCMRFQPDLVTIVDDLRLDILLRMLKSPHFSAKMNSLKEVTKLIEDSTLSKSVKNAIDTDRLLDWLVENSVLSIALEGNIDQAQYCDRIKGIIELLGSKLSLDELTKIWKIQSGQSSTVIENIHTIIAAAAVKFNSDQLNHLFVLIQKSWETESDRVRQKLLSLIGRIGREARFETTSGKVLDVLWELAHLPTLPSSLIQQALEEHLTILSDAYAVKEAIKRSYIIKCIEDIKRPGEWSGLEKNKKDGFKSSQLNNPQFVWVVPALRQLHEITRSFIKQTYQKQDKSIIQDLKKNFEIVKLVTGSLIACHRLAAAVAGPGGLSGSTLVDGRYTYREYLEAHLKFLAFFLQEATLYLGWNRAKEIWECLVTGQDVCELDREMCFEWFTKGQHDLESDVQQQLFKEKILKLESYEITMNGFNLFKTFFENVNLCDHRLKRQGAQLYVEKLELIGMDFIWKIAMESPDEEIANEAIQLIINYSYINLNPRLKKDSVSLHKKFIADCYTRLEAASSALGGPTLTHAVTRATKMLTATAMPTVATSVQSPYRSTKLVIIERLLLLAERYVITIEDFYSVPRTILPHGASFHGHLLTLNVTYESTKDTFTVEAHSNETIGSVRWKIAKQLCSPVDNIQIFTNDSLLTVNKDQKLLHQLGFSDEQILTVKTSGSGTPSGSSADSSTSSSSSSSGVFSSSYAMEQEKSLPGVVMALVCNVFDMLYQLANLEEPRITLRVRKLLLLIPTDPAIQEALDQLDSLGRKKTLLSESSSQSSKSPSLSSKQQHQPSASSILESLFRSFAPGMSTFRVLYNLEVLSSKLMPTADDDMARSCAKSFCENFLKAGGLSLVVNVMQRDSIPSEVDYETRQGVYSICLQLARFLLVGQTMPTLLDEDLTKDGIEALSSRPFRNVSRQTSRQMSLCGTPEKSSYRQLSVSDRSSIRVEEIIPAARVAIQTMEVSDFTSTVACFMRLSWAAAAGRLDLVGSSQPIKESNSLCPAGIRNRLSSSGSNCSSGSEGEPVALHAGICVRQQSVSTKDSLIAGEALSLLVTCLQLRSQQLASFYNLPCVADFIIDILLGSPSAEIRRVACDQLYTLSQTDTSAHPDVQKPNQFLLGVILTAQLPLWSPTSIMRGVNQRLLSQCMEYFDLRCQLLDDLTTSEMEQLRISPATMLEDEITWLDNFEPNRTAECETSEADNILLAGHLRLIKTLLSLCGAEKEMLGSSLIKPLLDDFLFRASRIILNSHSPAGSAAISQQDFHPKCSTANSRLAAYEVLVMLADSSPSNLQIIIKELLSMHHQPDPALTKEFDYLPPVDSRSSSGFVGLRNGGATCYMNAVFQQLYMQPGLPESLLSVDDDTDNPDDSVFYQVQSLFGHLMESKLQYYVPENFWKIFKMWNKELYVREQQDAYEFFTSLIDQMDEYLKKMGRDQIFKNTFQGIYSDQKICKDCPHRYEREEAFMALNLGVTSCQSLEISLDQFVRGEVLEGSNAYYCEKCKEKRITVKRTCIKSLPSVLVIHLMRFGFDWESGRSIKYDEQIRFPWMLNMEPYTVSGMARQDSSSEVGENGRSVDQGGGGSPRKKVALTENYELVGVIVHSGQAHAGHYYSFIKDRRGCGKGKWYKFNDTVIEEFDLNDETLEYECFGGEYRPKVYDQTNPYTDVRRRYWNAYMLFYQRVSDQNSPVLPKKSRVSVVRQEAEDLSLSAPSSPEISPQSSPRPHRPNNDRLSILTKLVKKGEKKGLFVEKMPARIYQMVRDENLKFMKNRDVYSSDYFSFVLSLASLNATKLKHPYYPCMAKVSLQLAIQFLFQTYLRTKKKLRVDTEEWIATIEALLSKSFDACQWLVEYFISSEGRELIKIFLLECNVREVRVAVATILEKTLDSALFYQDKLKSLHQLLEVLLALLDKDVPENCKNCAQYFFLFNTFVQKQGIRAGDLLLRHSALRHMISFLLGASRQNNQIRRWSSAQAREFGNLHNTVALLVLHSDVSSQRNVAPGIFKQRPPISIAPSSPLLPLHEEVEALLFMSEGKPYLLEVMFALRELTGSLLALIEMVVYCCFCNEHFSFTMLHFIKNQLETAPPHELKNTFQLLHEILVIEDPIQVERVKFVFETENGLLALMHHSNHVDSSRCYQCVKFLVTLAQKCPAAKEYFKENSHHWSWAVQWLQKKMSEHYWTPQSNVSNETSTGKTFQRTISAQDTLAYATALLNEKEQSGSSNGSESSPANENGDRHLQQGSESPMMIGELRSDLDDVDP

Cc1cc(C(=O)NC2CCN(C(=O)CCl)CC2)no1
inactive: [1] -0.0463 | [2] -0.225 | [3] -0.417 | [4] -0.353
